The whole screen tested about 5,500 compounds, of which about 2,000 (36%) were called active. Not shown: some 18% with an inconclusive outcome. No stated cut-off is given here; in the data, active means normalized growth mostly below about 0.91 (no sharp cut-off); inconclusive means no clear call, values can overlap the other calls; inactive means mostly above about 0.92. This is one part of the list.
Assay: chemical genetic growth profiling, strain panel (AID 1159580);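 further: tested at 20 µM; growth read once vehicle control cultures reached saturation at 30 °C; 1 = growth at the plate median or of vehicle wells; lower values mean less growth of the strain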
Details: growth OD

Measured: normalized growth

COc1cc([C@@H]2c3cc4c(cc3[C@H](O)[C@H]3COC(=O)[C@@H]23)OCO4)cc(OC)c1OC
inactive: S. cerevisiae deletion strains, locus YKL009W, strain mrt4, hits give low values 1 | S. cerevisiae deletion strains, locus YKL068W, hits give low values 0.977 | S. cerevisiae deletion strains, locus YKL085W, strain MDH1 (second series), hits give low values 1 | S. cerevisiae deletion strains, locus YKL085W, strain MDH1, hits give low values 1 | S. cerevisiae deletion strains, locus YKL160W, strain elf1, hits give low values 1.02 | S. cerevisiae deletion strains, locus YKR001C, strain vps1, hits give low values 0.978 | S. cerevisiae deletion strains, locus YKR026C, strain gcn3, hits give low values 1.02 | S. cerevisiae deletion strains, locus YKR091W, strain srl3, hits give low values 1.02 | S. cerevisiae deletion strains, locus YLL001W, strain dnm1, hits give low values 1.01 | S. cerevisiae deletion strains, locus YLL026W, hits give low values 1.01 | S. cerevisiae deletion strains, locus YLL041C, strain sdh2, hits give low values 1.02 | S. cerevisiae deletion strains, locus YLR027C, strain aat2, hits give low values 1.03 | S. cerevisiae deletion strains, locus YLR039C, strain RIC1, hits give low values 0.996 | S. cerevisiae deletion strains, locus YLR058C, strain SHM2, hits give low values 1.01 | S. cerevisiae deletion strains, locus YLR102C, strain apc9, hits give low values 0.984 | S. cerevisiae deletion strains, locus YLR113W, strain HOG1, hits give low values 0.997 | S. cerevisiae deletion strains, locus YLR221C, strain rsa3, hits give low values 0.999 | S. cerevisiae deletion strains, locus YLR258W, strain gsy2, hits give low values 1.02 | S. cerevisiae deletion strains, locus YLR262C, strain YPT6 (second series), hits give low values 1.04 | S. cerevisiae deletion strains, locus YLR262C, strain YPT6, hits give low values 0.991 | S. cerevisiae deletion strains, locus YLR268W, strain sec22, hits give low values 0.971 | S. cerevisiae deletion strains, locus YLR320W, strain mms22, hits give low values 1.01 | S. cerevisiae deletion strains, locus YLR330W, strain CHS5, hits give low values 0.998 | S. cerevisiae deletion strains, locus YLR342W, strain FKS1 (second series), hits give low values 1.02 | S. cerevisiae deletion strains, locus YLR342W, strain FKS1, hits give low values 1.02 | S. cerevisiae deletion strains, locus YLR357W, strain rsc2, hits give low values 1.02 | S. cerevisiae deletion strains, locus YLR370C, strain arc18, hits give low values 1.03 | S. cerevisiae deletion strains, locus YLR371W, strain rom2, hits give low values 0.972 | S. cerevisiae deletion strains, locus YLR384C, strain iki3, hits give low values 1.02 | S. cerevisiae deletion strains, locus YLR418C, strain cdc73, hits give low values 1.05 | S. cerevisiae deletion strains, locus YML016C, strain PPZ1, hits give low values 0.997 | S. cerevisiae deletion strains, locus YML032C, strain rad52, hits give low values 1.02 | S. cerevisiae deletion strains, locus YML120C, strain ndi1, hits give low values 1.01 | S. cerevisiae deletion strains, locus YML124C, strain tub3, hits give low values 0.993 | S. cerevisiae deletion strains, locus YMR058W, strain fet3, hits give low values 1.02 | S. cerevisiae deletion strains, locus YMR078C, strain ctf18, hits give low values 0.991 | S. cerevisiae deletion strains, locus YMR125W, strain sto1, hits give low values 1.02 | S. cerevisiae deletion strains, locus YMR129W, hits give low values 1.02 | S. cerevisiae deletion strains, locus YMR205C, strain PFK2, hits give low values 1.02 | S. cerevisiae deletion strains, locus YMR223W, strain ubp8, hits give low values 1.01 | S. cerevisiae deletion strains, locus YMR231W, strain pep5, hits give low values 1.03 | S. cerevisiae deletion strains, locus YMR263W, strain SAP30, hits give low values 1.01 | S. cerevisiae deletion strains, locus YMR307W, strain GAS1, hits give low values 1.05 | S. cerevisiae deletion strains, locus YNL067W, strain RPL9B, hits give low values 1.01 | S. cerevisiae deletion strains, locus YNL071W, strain lat1, hits give low values 1.02 | S. cerevisiae deletion strains, locus YNL153C, strain GIM3, hits give low values 1.03 | S. cerevisiae deletion strains, locus YNL183C, strain NPR1, hits give low values 0.904 | S. cerevisiae deletion strains, locus YNL209W, strain ssb2, hits give low values 1.01 | S. cerevisiae deletion strains, locus YNL233W, strain BNI4, hits give low values 1.01 | S. cerevisiae deletion strains, locus YNL248C, strain rpa49, hits give low values 1.01 | S. cerevisiae deletion strains, locus YNL250W, strain rad50, hits give low values 0.95 | S. cerevisiae deletion strains, locus YNL271C, strain bni1, hits give low values 0.993 | S. cerevisiae deletion strains, locus YNL298W, strain CLA4, hits give low values 0.997 | S. cerevisiae deletion strains, locus YNL307C, strain MCK1, hits give low values 0.992 | S. cerevisiae deletion strains, locus YNL322C, strain KRE1 (second series), hits give low values 1.01 | S. cerevisiae deletion strains, locus YNL322C, strain KRE1, hits give low values 1 | S. cerevisiae deletion strains, locus YNR049C, strain mso1, hits give low values 1.02 | S. cerevisiae deletion strains, locus YNR052C, strain pop2, hits give low values 1.01 | S. cerevisiae deletion strains, locus YOL012C, strain htz1 0.992 | S. cerevisiae deletion strains, locus YOL147C, strain pex11, hits give low values 0.993 | S. cerevisiae deletion strains, locus YOR001W, strain rrp6, hits give low values 1.04 | S. cerevisiae deletion strains, locus YOR061W, strain CKA2, hits give low values 1 | S. cerevisiae deletion strains, locus YOR069W, strain VPS5, hits give low values 0.991 | S. cerevisiae deletion strains, locus YOR070C, strain gyp1, hits give low values 1.02 | S. cerevisiae deletion strains, locus YOR080W, strain dia2, hits give low values 1.03 | S. cerevisiae deletion strains, locus YOR083W, strain WHI5, hits give low values 1.02 | S. cerevisiae deletion strains, locus YOR106W, strain vam3, hits give low values 1.04 | S. cerevisiae deletion strains, locus YOR136W, strain idh2, hits give low values 0.98 | S. cerevisiae deletion strains, locus YOR144C, strain elg1, hits give low values 1 | S. cerevisiae deletion strains, locus YOR184W, strain ser1, hits give low values 0.999 | S. cerevisiae deletion strains, locus YOR231W, strain MKK1, hits give low values 0.996 | S. cerevisiae deletion strains, locus YOR265W, strain rbl2, hits give low values 1.02 | S. cerevisiae deletion strains, locus YOR270C, strain vph1, hits give low values 1.03 | S. cerevisiae deletion strains, locus YOR290C, strain snf2, hits give low values 1.01 | S. cerevisiae deletion strains, locus YOR316C, strain cot1, hits give low values 0.995 | S. cerevisiae deletion strains, locus YPL051W, strain arl3, hits give low values 1.02 | S. cerevisiae deletion strains, locus YPL055C, strain LGE1, hits give low values 1.02 | S. cerevisiae deletion strains, locus YPL078C, strain atp4, hits give low values 1.02 | S. cerevisiae deletion strains, locus YPL106C, strain sse1, hits give low values 1 | S. cerevisiae deletion strains, locus YPL240C, strain hsp82, hits give low values 1.02 | S. cerevisiae deletion strains, locus YPL241C, strain CIN2, hits give low values 1 | S. cerevisiae deletion strains, locus YPL256C, strain CLN2, hits give low values 0.967 | S. cerevisiae deletion strains, locus YPR119W, strain clb2, hits give low values 0.986 | S. cerevisiae deletion strains, locus YPR141C, strain kar3, hits give low values 0.988 | S. cerevisiae deletion strains, locus YPR163C, strain tif3, hits give low values 0.996 | S. cerevisiae deletion strains, locus YPR167C, strain met16, hits give low values 0.989 | S. cerevisiae deletion strains, strain wtn01, hits give low values 0.945 | S. cerevisiae strains, strain wild type, hits give low values 1.02

— PubChem BioAssay AID1159580 (chemical genetic matrix, 2015)
